In all, about 5,500 compounds went through this assay and about 2,000 (36%) were called active. About 18% were inconclusive and are not listed. No stated cut-off is given here; in the data, active means normalized growth mostly below about 0.91 (no sharp cut-off); inconclusive means no clear call, values can overlap the other calls; inactive means mostly above about 0.92. The list shows a part of the results.
Assay: chemical genetic growth profiling, strain panel (AID 1159580);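 further: tested at 20 µM; growth read once vehicle control cultures reached saturation at 30 °C; 1 = growth at the plate median or of vehicle wells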
Details: growth OD

Measured: normalized growth

CCCOc1ccc2nc(NC(=O)OC)[nH]c2c1
inactive: S. cerevisiae deletion strains, locus YJR075W, strain HOC1, stronger effect = lower value 0.992 | S. cerevisiae deletion strains, locus YKL009W, strain mrt4, stronger effect = lower value 0.99 | S. cerevisiae deletion strains, locus YKL068W, stronger effect = lower value 0.995 | S. cerevisiae deletion strains, locus YKL085W, strain MDH1 (second series), stronger effect = lower value 0.995 | S. cerevisiae deletion strains, locus YKL085W, strain MDH1, stronger effect = lower value 0.995 | S. cerevisiae deletion strains, locus YKL160W, strain elf1, stronger effect = lower value 1.02 | S. cerevisiae deletion strains, locus YKL190W, strain CNB1, stronger effect = lower value 1.02 | S. cerevisiae deletion strains, locus YKR001C, strain vps1, stronger effect = lower value 0.96 | S. cerevisiae deletion strains, locus YKR026C, strain gcn3, stronger effect = lower value 1.02 | S. cerevisiae deletion strains, locus YKR091W, strain srl3, stronger effect = lower value 1.01 | S. cerevisiae deletion strains, locus YLL001W, strain dnm1, stronger effect = lower value 1.01 | S. cerevisiae deletion strains, locus YLL026W, stronger effect = lower value 1.01 | S. cerevisiae deletion strains, locus YLL041C, strain sdh2, stronger effect = lower value 1.01 | S. cerevisiae deletion strains, locus YLR027C, strain aat2, stronger effect = lower value 1.01 | S. cerevisiae deletion strains, locus YLR039C, strain RIC1, stronger effect = lower value 0.833 | S. cerevisiae deletion strains, locus YLR058C, strain SHM2, stronger effect = lower value 0.99 | S. cerevisiae deletion strains, locus YLR102C, strain apc9, stronger effect = lower value 0.981 | S. cerevisiae deletion strains, locus YLR113W, strain HOG1, stronger effect = lower value 1.03 | S. cerevisiae deletion strains, locus YLR221C, strain rsa3, stronger effect = lower value 1.01 | S. cerevisiae deletion strains, locus YLR258W, strain gsy2, stronger effect = lower value 1.01 | S. cerevisiae deletion strains, locus YLR262C, strain YPT6 (second series), stronger effect = lower value 0.955 | S. cerevisiae deletion strains, locus YLR262C, strain YPT6, stronger effect = lower value 0.849 | S. cerevisiae deletion strains, locus YLR268W, strain sec22, stronger effect = lower value 0.971 | S. cerevisiae deletion strains, locus YLR320W, strain mms22, stronger effect = lower value 1.04 | S. cerevisiae deletion strains, locus YLR330W, strain CHS5, stronger effect = lower value 0.989 | S. cerevisiae deletion strains, locus YLR342W, strain FKS1 (second series), stronger effect = lower value 0.973 | S. cerevisiae deletion strains, locus YLR342W, strain FKS1, stronger effect = lower value 1.03 | S. cerevisiae deletion strains, locus YLR357W, strain rsc2, stronger effect = lower value 1.02 | S. cerevisiae deletion strains, locus YLR370C, strain arc18, stronger effect = lower value 1.02 | S. cerevisiae deletion strains, locus YLR371W, strain rom2, stronger effect = lower value 0.983 | S. cerevisiae deletion strains, locus YLR384C, strain iki3, stronger effect = lower value 1.01 | S. cerevisiae deletion strains, locus YLR418C, strain cdc73, stronger effect = lower value 0.878 | S. cerevisiae deletion strains, locus YML016C, strain PPZ1, stronger effect = lower value 0.983 | S. cerevisiae deletion strains, locus YML032C, strain rad52, stronger effect = lower value 0.982 | S. cerevisiae deletion strains, locus YML120C, strain ndi1, stronger effect = lower value 1.02 | S. cerevisiae deletion strains, locus YMR058W, strain fet3, stronger effect = lower value 1.01 | S. cerevisiae deletion strains, locus YMR078C, strain ctf18, stronger effect = lower value 0.979 | S. cerevisiae deletion strains, locus YMR125W, strain sto1, stronger effect = lower value 1.02 | S. cerevisiae deletion strains, locus YMR129W, stronger effect = lower value 1.02 | S. cerevisiae deletion strains, locus YMR205C, strain PFK2, stronger effect = lower value 1.03 | S. cerevisiae deletion strains, locus YMR223W, strain ubp8, stronger effect = lower value 0.96 | S. cerevisiae deletion strains, locus YMR231W, strain pep5, stronger effect = lower value 1.01 | S. cerevisiae deletion strains, locus YMR263W, strain SAP30, stronger effect = lower value 0.989 | S. cerevisiae deletion strains, locus YMR307W, strain GAS1, stronger effect = lower value 0.844 | S. cerevisiae deletion strains, locus YNL067W, strain RPL9B, stronger effect = lower value 1.01 | S. cerevisiae deletion strains, locus YNL071W, strain lat1, stronger effect = lower value 1.02 | S. cerevisiae deletion strains, locus YNL128W, strain TEP1, stronger effect = lower value 0.975 | S. cerevisiae deletion strains, locus YNL183C, strain NPR1, stronger effect = lower value 1.01 | S. cerevisiae deletion strains, locus YNL209W, strain ssb2, stronger effect = lower value 1.02 | S. cerevisiae deletion strains, locus YNL233W, strain BNI4, stronger effect = lower value 1.01 | S. cerevisiae deletion strains, locus YNL248C, strain rpa49, stronger effect = lower value 1.02 | S. cerevisiae deletion strains, locus YNL250W, strain rad50, stronger effect = lower value 0.98 | S. cerevisiae deletion strains, locus YNL271C, strain bni1, stronger effect = lower value 0.986 | S. cerevisiae deletion strains, locus YNL298W, strain CLA4, stronger effect = lower value 0.965 | S. cerevisiae deletion strains, locus YNL307C, strain MCK1, stronger effect = lower value 0.972 | S. cerevisiae deletion strains, locus YNL322C, strain KRE1 (second series), stronger effect = lower value 1 | S. cerevisiae deletion strains, locus YNL322C, strain KRE1, stronger effect = lower value 1 | S. cerevisiae deletion strains, locus YNR049C, strain mso1, stronger effect = lower value 1.01 | S. cerevisiae deletion strains, locus YNR052C, strain pop2, stronger effect = lower value 0.977 | S. cerevisiae deletion strains, locus YOL006C, strain TOP1, stronger effect = lower value 0.983 | S. cerevisiae deletion strains, locus YOL012C, strain htz1 0.822 | S. cerevisiae deletion strains, locus YOL147C, strain pex11, stronger effect = lower value 0.975 | S. cerevisiae deletion strains, locus YOR001W, strain rrp6, stronger effect = lower value 1.02 | S. cerevisiae deletion strains, locus YOR061W, strain CKA2, stronger effect = lower value 0.992 | S. cerevisiae deletion strains, locus YOR069W, strain VPS5, stronger effect = lower value 0.993 | S. cerevisiae deletion strains, locus YOR070C, strain gyp1, stronger effect = lower value 1.01 | S. cerevisiae deletion strains, locus YOR080W, strain dia2, stronger effect = lower value 1.02 | S. cerevisiae deletion strains, locus YOR083W, strain WHI5, stronger effect = lower value 1.02 | S. cerevisiae deletion strains, locus YOR106W, strain vam3, stronger effect = lower value 0.999 | S. cerevisiae deletion strains, locus YOR136W, strain idh2, stronger effect = lower value 0.995 | S. cerevisiae deletion strains, locus YOR144C, strain elg1, stronger effect = lower value 0.988 | S. cerevisiae deletion strains, locus YOR184W, strain ser1, stronger effect = lower value 0.957 | S. cerevisiae deletion strains, locus YOR231W, strain MKK1, stronger effect = lower value 1.07 | S. cerevisiae deletion strains, locus YOR265W, strain rbl2, stronger effect = lower value 1.01 | S. cerevisiae deletion strains, locus YOR270C, strain vph1, stronger effect = lower value 1.02 | S. cerevisiae deletion strains, locus YOR290C, strain snf2, stronger effect = lower value 1.01 | S. cerevisiae deletion strains, locus YOR316C, strain cot1, stronger effect = lower value 0.983 | S. cerevisiae deletion strains, locus YPL051W, strain arl3, stronger effect = lower value 1.01 | S. cerevisiae deletion strains, locus YPL078C, strain atp4, stronger effect = lower value 1.02 | S. cerevisiae deletion strains, locus YPL106C, strain sse1, stronger effect = lower value 1.02 | S. cerevisiae deletion strains, locus YPL240C, strain hsp82, stronger effect = lower value 1.01 | S. cerevisiae deletion strains, locus YPL256C, strain CLN2, stronger effect = lower value 1.02 | S. cerevisiae deletion strains, locus YPR119W, strain clb2, stronger effect = lower value 0.987 | S. cerevisiae deletion strains, locus YPR141C, strain kar3, stronger effect = lower value 0.993 | S. cerevisiae deletion strains, locus YPR163C, strain tif3, stronger effect = lower value 0.982 | S. cerevisiae deletion strains, locus YPR167C, strain met16, stronger effect = lower value 0.977 | S. cerevisiae deletion strains, strain wtn01, stronger effect = lower value 0.967 | S. cerevisiae strains, strain wild type, stronger effect = lower value 0.995
active: S. cerevisiae deletion strains, locus YML124C, strain tub3, stronger effect = lower value 0.88 | S. cerevisiae deletion strains, locus YNL153C, strain GIM3, stronger effect = lower value 0.438 | S. cerevisiae deletion strains, locus YPL241C, strain CIN2, stronger effect = lower value 0.606

— PubChem BioAssay AID1159580 (chemical genetic matrix, 2015)
